In all, about 2,500 compounds went through this assay and about 2,100 (84%) were called active. So high a share suggests a set chosen from earlier hits. The list is a sample of the results. Potency and affinity values are given separately. Values without a mark were called inactive.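 How the source made its calls: active means toxic compounds, whose cell viability fell below 70% of untreated control cells; inactive means the rest.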

A short description of this experiment: viability of uninfected HEp-2 cells – cell-based, HTS, cytotoxicity control for RSV inhibitor project, dose response (AID 2410).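 Further: cells exposed to compound for six days before readout; 100% = median signal of untreated cell control wells on each plate.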 The following applies: HEp-2 viability, luminescence, cytotoxicity counter-screen; series mostly up to 50 µM; viability: at the top concentration. (In general: A counterscreen serves to expose hits that act by an unwanted route or on another target.)
By viability is commonly meant a read-out of living cells in per cent, often relative to untreated cells. As for `CCOC(=O)c1cc(CC)sc1NC(=O)c1ccc2c(c1)OCCO2`, the “viability” value is 78.4%.

As for `CCC(CC)NC(=O)COC(=O)c1ccc(NS(=O)(=O)c2ccc3c(c2)OCCO3)cc1`, the “viability” value is 93.9%.

As to `Cc1cccc(Nc2nc(OCC#N)nc(N(C)C)n2)c1`, the “viability” value is 99.8%.

Turning to `Cc1ccc(S(=O)(=O)N2CCN(CCO)CC2)cc1-c1nnc2c3ccccc3c(C)nn12`, the “viability” value is 110%.

`Cc1ccnc(NS(=O)(=O)c2ccc(NC(=O)Cc3ccccc3)cc2)n1`: the “viability” value is 93.4%.

For `Cc1ccc(C2=NN(C(=O)COc3ncnc4ccccc34)C(c3ccco3)C2)cc1` (stereo unspecified), the “viability” value was 103%.

For the compound `O=C1CN2C(=Nc3ccc(Cl)cc3C2c2ccccc2)CN1` (stereo unspecified), the “viability” value is 90.6%.

For the compound `O=C1CC(Sc2nnc(-c3ccccc3)o2)C(=O)N1c1ccccc1` (stereo unspecified), the “viability” value is 93.9%.

As for `CN(CCO)c1nc(N)c2c(N)nc3c(c2c1C#N)CC(=O)N3Cc1cccs1`, the “viability” value was 101%.

Take `Clc1cccc(Nc2ncnc3c2cnn3-c2ccccc2)c1`: the “viability” value is 84%.

For `Cc1ccc2nc(NC(=O)CCn3c(=O)sc4ccccc43)sc2c1`, the “viability” value is 75.8%.

In the case of `CCOc1ccc2nc(NC(=O)Cc3cccs3)sc2c1`, the “viability” value is 96.1%.

`COc1cc(NC2c3ncccc3C(=O)N2Cc2ccco2)cc(OC)c1OC` (stereo unspecified): the “viability” value is 94.1%.

In the case of `Cc1ccc(-n2nc3c(=O)n(CCCC(=O)NCC(C)c4ccccc4)nc(C)c3c2C)cc1` (stereo unspecified), the “viability” value was 75.8% [at 25 µM].

Turning to `CC(C(=O)N=Nc1c(O)[nH]c2ccccc12)n1cnc2ccccc2c1=O` (stereo unspecified), the “viability” value is 70.9%.

Take `CCOC(=O)Cc1nnc(Nc2ccc(C)cc2)c2ccccc12`: the “viability” value was 84.4%.

For the compound `COC(=O)c1c(NC(NC(=O)C(C)(C)C)C(Cl)(Cl)Cl)sc2c1CCC2` (stereo unspecified), the “viability” value was 84.3%.

Regarding `Cc1ccc(OCc2ccc(Br)cc2)c([N+](=O)[O-])n1`, the “viability” value was 104%.

Regarding `COc1ccc(CNC(=O)CCCn2nc(C)c3c(C)n(-c4ccc(C)cc4)nc3c2=O)cc1`, the “viability” value was 93.4%.

Turning to `O=C(CSc1nc2nc3c(cc2c(=O)n1-c1ccccc1)CCCC3)Nc1cccc2ccccc12`, the “viability” value was 85%.

For `Nc1c2c(nc3sc4c(c13)CCCC4)-c1ccccc1CC2`, the “viability” value is 77.7%.

For the compound `Cc1noc(C)c1C(=O)OC(C)C(=O)Nc1ccc(S(=O)(=O)NC(C)C)cc1` (stereo unspecified), the “viability” value was 86.2%.

`CCCCc1cc(=O)oc2c3c(cc(OCC(=O)N4CCC[C@H]4C(=O)O)c12)OC(C)(C)CC3`: the “viability” value is 106%.

`Cc1cc(C)c2c(n1)sc1c(N3CCCCC3)ncnc12`: the “viability” value was 118%.

For `COc1ccc(Cl)cc1NS(=O)(=O)c1c(C)[nH]c(C)c1C(=O)N1CCCCC1`, the “viability” value is 93.7%.

In the case of `COc1ccc(N(CC(=O)NC2CCCC2)C(=O)c2ccc(C)s2)c(OC)c1`, the “viability” value is 81.1%.

Consider `CCCc1c(C(=O)Nc2ccc(C(F)(F)F)cc2)cnn1-c1ccccc1`, for which the “viability” value was 90.4%.

Take `Cc1cc(C)c(C)c(C(=O)CSc2nnc(-c3ccc4[nH]c(C)c(C)c4c3)o2)c1C`: the “viability” value is 75.9%.

Consider `Cc1c(NC(=O)CN2C(=O)c3ccccc3C2=O)c(=O)n(-c2ccccc2)n1C`, for which the “viability” value is 104%.

For `COc1ccc(S(=O)(=O)NCc2ccco2)cc1-c1nnc2c3ccccc3c(C)nn12`, the “viability” value was 71%.

Regarding `C/C(N)=C(/C#N)C(=O)COC(=O)CNS(=O)(=O)c1ccc2ccccc2c1`, the “viability” value is 112%.

For the compound `O=c1cc(-c2ccc(O)c(O)c2)oc2c(C3O[C@H](CO)[C@@H](O)[C@H](O)[C@H]3O)c(O)cc(O)c12` (stereo partly specified), the “viability” value was 109%.

`COc1ccc(OC)c(-c2nc3c(C)n[nH]c(=O)c3[nH]2)c1`: the “viability” value is 75.5%.

Regarding `COc1ccc(C(C)=O)cc1COc1ncnc2ccccc12`, the “viability” value was 95.6%.

Take `COc1ccc2c(CC(=O)Nc3ccc(OC)c(NS(=O)(=O)c4ccc(F)cc4)c3)coc2c1`: the “viability” value was 72.2%.

With `Cc1ccc(-c2n[nH]c(=S)n2/N=C/c2ccncc2)cc1`, the “viability” value is 103%.

For the compound `COCCNC(=O)c1cc2c(s1)-c1ccc(Cl)cc1SC2`, the “viability” value is 94%.

As to `Cc1cc2cc(C)c(NCCNC(=O)c3ccccc3F)nc2cc1C`, the “viability” value was 89.4%.

With `Clc1ccc(Nc2ccc3ccccc3n2)cc1`, the “viability” value is 74.3%.

Regarding `O=C(NC1=NCCS1)c1ccc(-c2ccc(Cl)cc2)o1`, the “viability” value is 86.3%.

On to `CCOC(=O)N1CCN(C(=O)CSc2nnc(-c3ccc(C)c(C)c3)o2)CC1`, for which the “viability” value is 80.2%.

Take `O/N=C/c1ccccc1OCc1ccc(Cl)cc1`: the “viability” value was 75.7%.

Regarding `O=C(O)c1nn(CCOc2c(Cl)cccc2Cl)c(=O)c2ccccc12`, the “viability” value is 103%.

Turning to `O=C(Nc1ccc(Cl)cc1Cl)C1=Cc2ccccc2OC1`, the “viability” value was 77.9%.

As to `COc1ccc(C(=O)Nc2cccc3c2CCCC3)c(OC)c1`, the “viability” value was 82.8%.

For the compound `O=C(O)c1ccc(N/N=C/c2cc(Br)cs2)cc1`, the “viability” value is 70.8%.

As to `CCOc1cccc(C(=O)Nc2ccc(NC(=O)c3ccccc3)c(C)c2)c1`, the “viability” value was 93.5%.

Turning to `CCOc1ccc(NC(=O)c2csc3c2CCCC3)cc1`, the “viability” value was 94.3%.

Regarding `COc1ccc(CCNC(=O)c2ccc(N(C)S(=O)(=O)c3ccc(C)cc3)cc2)cc1`, the “viability” value was 80.8%.

As for `COc1ccc2[nH]cc(C(=O)CN3CCN(C4CCCCC4)CC3)c2c1`, the “viability” value is 97.3%.

As to `CC1(C)Cc2cccc(C(=O)Nc3ccc(F)cc3F)c2O1`, the “viability” value is 102%.

Take `O=C1c2ccccc2C(=O)N1CC1c2ccccc2CCN1C(=O)C1CCCCC1` (stereo unspecified): the “viability” value was 97.2%.

As for `O=c1c2ccccc2nc(/C=C/c2ccc(Br)cc2)n1CCCO`, the “viability” value was 79.9%.

As for `CC(=O)N1CCN(C2=NC(=O)/C(=C/c3ccc(OS(=O)(=O)c4ccccc4)cc3)S2)CC1`, the “viability” value is 70.4%.

In the case of `CCn1nc(NC(=O)c2ccccc2)c2cc3cccc(C)c3nc21`, the “viability” value was 91.7%.

For the compound `Cc1csc2c(=O)sc(NC(=O)c3ccc(F)cc3)nc12`, the “viability” value is 83.2%.

For `N#Cc1c(-c2c(Cl)cccc2Cl)noc1/C=C/Nc1ccc(C(=O)O)cc1`, the “viability” value is 84.7%.

`Cc1[nH]c2ccccc2c1/C=N/Nc1ccc([N+](=O)[O-])cc1`: the “viability” value was 71.8%.

Turning to `Cc1ccc(-c2nc(-c3cccnc3)no2)c(C)c1`, the “viability” value was 74.2%.

Regarding `COc1ccc2nc(/C=N/NC(=O)[C@H](C)NC(=O)OC(C)(C)C)ccc2c1`, the “viability” value is 73.2%.

For `CC(=O)Nc1cccc(-c2csc(Nc3cccc(C)n3)n2)c1`, the “viability” value was 75%.

`CCOC(=O)c1cccc(NC(=O)Nc2cc(OC)ccc2OC)c1`: the “viability” value was 108%.

Regarding `N=C1SCC(=O)N1c1nc(-c2ccccc2)cs1`, the “viability” value was 70%.

For `CS(=O)(=O)c1ccccc1C(=O)Nc1ccc(-c2nc3ccccc3o2)cc1`, the “viability” value is 77%.

Turning to `CSc1nnc(-c2ccc(Cl)cc2Cl)o1`, the “viability” value was 94.3%.

Turning to `CCOc1ccc2nc3c(cc2c1)CN(CCCO)C(=NCCOC)S3`, the “viability” value is 83.7%.

For `O=[N+]([O-])c1ccc2c(c1)nnn2-c1ccccc1`, the “viability” value is 106%.

As for `CCN(CC)c1nc(Nc2ccc(Cl)cc2)nc(OCC#N)n1`, the “viability” value was 83.7%.

For the compound `Cn1c(=NC(=O)C2CC2)sc2cc(F)cc(F)c21`, the “viability” value was 81%.

For `COC(=O)c1ccc2[nH]ccc2c1`, the “viability” value is 109%.

Regarding `CC1CCCN(C(=O)CCNS(=O)(=O)c2ccc(Br)cc2)C1` (stereo unspecified), the “viability” value was 74.2%.

For `c1ccc(-c2nn3c(Cn4nnc5ccccc54)nnc3s2)cc1`, the “viability” value was 82.3%.

Regarding `c1coc(-c2nn3c(Cn4nnc5ccccc54)nnc3s2)c1`, the “viability” value was 92.8%.

For `CCOC(=O)Cc1c(C)c2ccc(N(CC)CC)cc2oc1=O`, the “viability” value was 92.8%.

In the case of `Cc1c(Cc2ccccc2)c(=O)oc2cc(O)cc(O)c12`, the “viability” value is 75.1%.

As to `CNc1oc(/C=C/c2cccc(OC)c2)nc1C#N`, the “viability” value is 105%.

In the case of `N#Cc1c(N2CCOCC2)nsc1-c1ccc(C(F)(F)F)cc1`, the “viability” value is 89.6%.

Take `Cc1ccc(-c2nc3cc(N)ccc3o2)cc1Br`: the “viability” value was 88.8%.

As for `COC(=O)c1sccc1NC(=O)c1ccccc1F`, the “viability” value is 98.8%.

`O=C(NCCN1CCN(C(=O)C(c2ccccc2)c2ccccc2)CC1)C(=O)Nc1ccccc1`: the “viability” value is 94.3%.

For the compound `COc1cc(N)c(Cl)cc1NC(=O)c1ccccc1`, the “viability” value is 98.5%.

`Cc1nn2c(N)c(C#N)cnc2c1-c1ccccc1`: the “viability” value is 76.8%.

Regarding `Cc1ccc(Nc2nc(N)c([N+](=O)[O-])c(N3CCOCC3)n2)cc1C`, the “viability” value is 86.4%.

On to `C[C@@H]1CN(C(=O)c2nc3ccc(Cl)cn3c2CN2CCc3sccc3C2)C[C@H](C)O1`, for which the “viability” value is 80.6%.

As for `CN(CC(=O)NCc1ccc(F)cc1)S(=O)(=O)c1cccc2nsnc12`, the “viability” value was 77.8%.

In the case of `CCN(c1ccccc1)S(=O)(=O)c1ccc(Cl)c(NC(=O)c2ccc(=O)[nH]n2)c1`, the “viability” value was 81.7%.

As to `CSc1ncc(Cl)c(C(=O)Nc2ccccc2Br)n1`, the “viability” value is 84%.

For the compound `C/C(N)=C(/C#N)C(=O)COC(=O)c1ccncc1`, the “viability” value was 92.3%.

Consider `C=CCC1(C#N)C(=S)NC(C)=C(C(=O)OCC)C1c1ccccc1` (stereo unspecified), for which the “viability” value is 73.7%.

`CNC(=S)N/N=C(\C)c1ccc(-n2ccnc2)cc1`: the “viability” value was 71.6%.

For the compound `Cc1ccc(-n2c(-c3cccnc3)n[nH]c2=S)c(C)c1`, the “viability” value was 103%.

Regarding `COc1cc(-c2nc3c(c(C)nn3-c3ccccc3)c3cc(OC)c(OC)cc23)ccc1O`, the “viability” value was 83.3%.

As to `COc1ccc(/C=C/C(=O)NCc2nc3ccccc3[nH]2)cc1OC`, the “viability” value was 71.4%.

In the case of `CC(C(=O)NCCc1ccc(Cl)cc1)n1c(=O)c2cccn2c2cccnc21` (stereo unspecified), the “viability” value is 101%.

In the case of `O=[N+]([O-])c1ccc(N/N=C/c2cccnc2)cc1`, the “viability” value is 95.9%.

`COc1ccc(C2Nc3cc(OC)ccc3-n3cccc32)cc1` (stereo unspecified): the “viability” value was 82.6%.

With `COc1ccc(-c2cc(C(=O)Nc3nc4c(C)cccc4s3)c3ccccc3n2)cc1OC`, the “viability” value was 75.3%.

For the compound `CCCNC(=O)N1CCN(c2nc(C(C)C)c3c(c2C#N)CC(C)(C)OC3)CC1`, the “viability” value was 97.5%.

For `Cc1cccc2nc(COc3ccc(Cl)c4cccnc34)cn12`, the “viability” value is 73%.

In the case of `O=C1[C@H]2[C@@H](c3ccc(F)cc3)N3C(=O)N(c4ccc(Br)cc4)C(=O)[C@@]3(Cc3ccc(Cl)cc3)[C@H]2C(=O)N1C1CCCCC1`, the “viability” value is 93.4%.

In the case of `O=C1[C@H]2[C@@H](c3ccc(Cl)cc3)N3C(=O)N(c4cccc(Br)c4)C(=O)[C@@]3(Cc3ccc(Cl)cc3)[C@H]2C(=O)N1C1CCCCC1`, the “viability” value is 73.5% [at 12.5 µM].

`CC(C)(C)N1C(=O)[C@H]2[C@@H](c3ccc(Br)cc3)N3C(=O)N(c4cccc(Cl)c4)C(=O)[C@@]3(Cc3ccccc3)[C@H]2C1=O`: the “viability” value was 79.2%.

Take `O=c1c2ccccc2oc2ccc(-c3ccc4[nH]ccc4c3)cc12`: the “viability” value was 84.9%.

As to `COc1ccc2oc(-c3ccco3)cc(=O)c2c1`, the “viability” value is 75.1%.

With `O=C1C2CCCN2c2ccc(S(=O)(=O)N3CCOCC3)cc2N1Cc1ccccc1F` (stereo unspecified), the “viability” value is 92.7%.

In the case of `O=C(c1ccc(F)cc1)N1CCN2C(=O)c3ccccc3C12c1ccccc1` (stereo unspecified), the “viability” value is 91.1%.

For the origin of these results see PubChem BioAssay AID2410 (Southern Research Specialized Biocontainment Screening …, 2010).
